# Shown are actives, neighbours in structure and some others; about 2.8% of the full set was active somewhere.
# TGFb inhibitor = TGF-b pathway inhibition. HepG2 CAGA-GFP TGF-b/SMAD3 reporter, GFP fluorescence, 18 h; TGF-beta stimulated, 500 pg/mL final. 410,000 tested, 1.2% active. Potency, µM (series often up to 46.1 µM), for inactives: at the highest dose activity, negative = inhibition, most hits filed as inhibitors; note: potency is the fitted concentration of half-maximal effect; % is set by controls: 0 for no effect and ±100 for the full control effect; nearly all actives have a fitted effect of over 65% in size
#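 First, reporter cells (HEPG2 CAGA-GFP) rested 2 h at 37 degrees C. Next, compounds were pinned in and TGF-beta added to 500 pg/mL final. After 18 h, GFP was imaged per cell and summed per well.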
# Six1-Eya2 blk = inhibitors of human Six1/Eya2 interaction. activity change, % (concentration not given with the values). Q15475+O00167. 360,000 tested, 0.56% active. AlphaScreen GST-Six1/His-Eya2 binding, biochemical; hits give low values; in the data active = activity change below about -65%; inconclusive = mostly about -30% to -63%; note: % is set by controls: 0 for no effect and ±100 for the full control effect
# Target sequence (O00167 whole entry, looked up): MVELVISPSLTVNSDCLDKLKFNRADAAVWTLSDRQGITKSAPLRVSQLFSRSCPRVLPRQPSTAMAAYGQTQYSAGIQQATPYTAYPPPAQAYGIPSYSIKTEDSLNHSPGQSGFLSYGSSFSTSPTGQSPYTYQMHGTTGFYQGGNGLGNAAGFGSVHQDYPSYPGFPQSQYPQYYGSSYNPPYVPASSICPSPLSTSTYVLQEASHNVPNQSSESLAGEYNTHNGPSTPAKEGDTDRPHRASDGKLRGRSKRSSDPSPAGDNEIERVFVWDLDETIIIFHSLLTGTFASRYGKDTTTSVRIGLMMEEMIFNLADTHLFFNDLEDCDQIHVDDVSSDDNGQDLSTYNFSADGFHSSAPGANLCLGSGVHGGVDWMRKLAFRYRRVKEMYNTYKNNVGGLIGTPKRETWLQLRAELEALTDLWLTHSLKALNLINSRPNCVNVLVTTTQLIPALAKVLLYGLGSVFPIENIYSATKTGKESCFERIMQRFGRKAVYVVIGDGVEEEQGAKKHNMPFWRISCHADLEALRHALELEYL
# Target sequence (Q15475 whole entry, looked up): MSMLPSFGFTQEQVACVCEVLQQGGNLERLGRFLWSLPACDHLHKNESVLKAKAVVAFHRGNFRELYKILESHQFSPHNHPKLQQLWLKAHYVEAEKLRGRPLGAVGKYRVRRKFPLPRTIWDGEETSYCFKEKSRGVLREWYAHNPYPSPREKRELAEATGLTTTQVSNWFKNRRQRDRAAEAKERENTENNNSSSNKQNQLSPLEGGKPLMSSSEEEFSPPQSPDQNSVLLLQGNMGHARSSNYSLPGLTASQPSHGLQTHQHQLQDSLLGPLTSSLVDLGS
#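 Homogeneous AlphaScreen proximity assay pairing GST-Six1 with His-tagged Eya2 (added as 5X mix: 250 nM and 500 nM) in 50 mM Tris pH 8.0, 300 mM NaCl, 1 mM TCEP. Glutathione donor and nickel acceptor beads; 1 h, 37 °C, dark.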
# S2 tox = viability counter-screen for ATXN expression inhibitors; S2 cells (HEK-293 line with an ATXN2-luciferase reporter) viability, CellTiter-Fluor protease fluorescence, 24 h; Potency, µM (doses to about 56.7 µM), actives largely listed as cytotoxic; 400,000 tested, 0.49% active; AID 651635; note: potency is the fitted concentration of half-maximal effect; nearly all actives have a fitted effect of over 40% in size
# ATXN2 expr inh = reduces ATXN2 reporter expression in HEK-293 cells. Potency, µM (series often up to 57 µM), for inactives: at the highest dose activity change, negative = inhibition, hits mostly inhibitors. 360,000 tested, 0.72% active. HEK-293 ATXN2-luciferase reporter, luminescence, 24 h; note: potency is the fitted concentration of half-maximal effect; % is set by controls: 0 for no effect and ±100 for the full control effect; nearly all actives have a fitted effect of over 55% in size
#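 ATXN2-luciferase reporter cells (luciferase flanked by upstream and downstream ATXN2 gene portions) were treated 24 h at 37 °C with compounds at up to 57 uM. SteadyGlo luminescence gave expression; GF-AFC fluorescence gave viability.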
# CtBP-E1A blk = inhibitors of CtBP/E1A interaction; AlphaScreen GST-E1A/His-CtBP binding, 1536-well; hits give low values; 340,000 tested, 0.49% active; AID 651724; activity change, % (test concentration not listed); in the data active = activity change below about -65%; inconclusive = mostly about -30% to -63%; note: % is set by controls: 0 for no effect and ±100 for the full control effect
#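 Protein mix (5X: 125 nM each GST-E1A, His-CtBP) was incubated with pinned compound 2 h at 37 deg C in dark, in 50 mM Tris pH 8.0 buffer with 300 mM NaCl. Glutathione donor and nickel acceptor beads followed; AlphaScreen signal read after 1 h.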
# HepG2 tox = kills HepG2 cells in TGF-b inhibitor counter-screen | HepG2 CAGA-GFP viability, ATP luminescence, 18 h | Potency, µM (titrated, usually from 46.1 µM), without a hit: at the top dose activity change, negative = cytotoxicity, usual class: cytotoxic | 410,000 tested, 0.76% active | AID 588856; note: potency is the fitted concentration of half-maximal effect
#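 HepG2 CAGA-GFP cells (1000/well, DMEM with 1% FBS) received compound, then TGF-beta at 500 pg/mL final, and were incubated 18 hours at 37 degrees C. Viability was read by CellTiter-Glo luminescence. Media-only wells were set as complete cell-killing and DMSO as no toxicity.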
# Starred values were filed as active, the others as inactive; i = inactive; ? = inconclusive; nt = not tested or not shown. Unless noted, calls come from the whole dose curve; as a rule, active = well fitted curve in the direction sought with a large enough effect; inconclusive = small, poorly fitted or top-dose-only effect, or another doubt; inactive = no such curve, though single readings can be large; an effect the other way counts as inactive or inconclusive.
SMILES,TGFb inhibitor,Six1-Eya2 blk,S2 tox,ATXN2 expr inh,CtBP-E1A blk,HepG2 tox
COc1ccc(C(=O)Nc2nc3ccccc3[nH]2)cc1OC,9%,-10,i,37%,-6,-9%
CCOC(=O)/C(=C/c1ccc(OC(F)F)cc1)C1=Nn2c(nnc2-c2ccc(Cl)cc2)SC1,?,2,7.9µM*,10µM*,-6,3.2µM*
COc1cc(-c2cnc3ccccc3c2)cc2c1OCCN(C(=O)CCC(=O)c1ccc(F)cc1)C2,nt,nt,i,nt,nt,nt
C[C@H](NC(=O)c1ccco1)C(=O)Nc1nnc(SCc2ccccc2)s1,6%,2,i,10%,8,3%
COc1ccc2nc(N=NC3=C(O)CC(C)(C)CC3=O)sc2c1,3%,-15,nt,?,-10,-12%
OC1(c2cccnc2)CCN(Cc2ccc3c(c2)CN(Cc2ccc(F)c(F)c2)CCO3)CC1,nt,nt,i,nt,nt,nt
COc1cc2c(cc1OC)C(c1ccc(-c3cc(Cl)ccc3Cl)o1)=NCC2,0%,-2,?,?,-5,-32%
COc1ccc(N=c2nc(-c3ccc(C)cc3)n(-c3ccccc3)s2)cc1,3.2µM*,nt,nt,nt,nt,-62%
Cc1nnc(N2CCCC(C(=O)NCc3ccccc3F)C2)c2nn(-c3ccccc3)c(C)c12 (configuration not stated),14%,0,i,-21%,-3,0%
COC(=O)c1ccc(C(=O)N2CCc3c(C(=O)NC(C)c4ccco4)c(OC)cc(=O)n3CC2)cc1 (configuration not stated),nt,nt,i,nt,nt,nt
O=C(/C=C/c1ccccc1F)c1ccoc1,?,-2,i,1%,2,-29%
O=C(CNC(=O)c1ccccc1)N/N=C/c1cc(Br)ccc1O,-3%,-65*,i,28µM*,10,-42%
Cc1ccc(NS(=O)(=O)c2cc([N+](=O)[O-])ccc2NNC(=S)Nc2cc(C)ccc2C)c(C)c1,?,?,16µM*,20µM*,12,-72%
COc1ccc2c(C(=O)NCc3ccc4c(c3)OCO4)c(-c3ccc(S(C)(=O)=O)cc3)sc2c1,-5%,5,35µM*,?,-8,-3%
Cc1cccc(NC(=O)CSc2nc(=O)n(Cc3cccnc3)c3c2CCC3)c1,18µM*,nt,i,-15%,nt,-33%
O=C(CSc1nnc(CNC(=O)c2ccccc2F)n1-c1ccccc1)Nc1ccccc1F,-2%,nt,i,-9%,nt,-13%
CCOC(=O)c1[nH]c(C)c(C(=O)OCC)c1C,?,-5,i,38%,-2,20%
Cc1cc(C)cc(OC(C)C(=O)Nc2nonc2-c2ccc(Br)cc2)c1 (configuration not stated),16µM*,nt,?,?,nt,-56%
CCOc1ccc(-c2cc3c(=O)n(Cc4nc(-c5ccc(OC)cc5OC)oc4C)ccn3n2)cc1Cl,-12%,nt,i,27%,nt,-39%
Cc1cc(N2CCN(c3ccc([N+](=O)[O-])c4cccnc34)CC2)c2ccccc2n1,?,4,?,?,26,3.2µM*
Cc1cc(/C=C/c2ccnc3ccccc23)ccc1N,?,nt,nt,nt,nt,-21%
CCC(=O)C1=C(c2ccc(Cl)cc2)N(C(=O)CC)n2c(C)nnc2S1,6.3µM*,nt,nt,nt,nt,-29%
Cc1ccn2c(Nc3ccc4c(c3)OCO4)c(-c3ccc(C)o3)nc2c1,?,nt,?,-16%,nt,-43%
Cc1ccc(C)c(NC(=S)NC(NC(=O)Cc2cccc3ccccc23)C(Cl)(Cl)Cl)c1 (configuration not stated),3.5µM*,16,16µM*,18µM*,0,2.8µM*
Cc1cc(C)n(CCc2nc3c4ccccc4nc(N4CCN(c5ccc(F)cc5)CC4)n3n2)n1,-12%,nt,i,2%,nt,5%
SMILES,TGFb inhibitor,Six1-Eya2 blk,S2 tox,ATXN2 expr inh,CtBP-E1A blk,HepG2 tox
Cc1csc2c(N3CCN(C(=S)Nc4ccc(C(F)(F)F)cc4)CC3)ncnc12,?,-19,i,nt,nt,-34%
Cc1ccc(Cn2ncc(Cl)c(Cl)c2=O)cc1,?,-4,nt,?,12,-115%
CC(C)c1c(C(=O)NCCN2CCOCC2)cnn1-c1nccc(-c2cccs2)n1,nt,nt,i,nt,nt,nt
CCC1C/C(=C\c2cccnc2)C(=O)/C(=C/c2cccnc2)C1 (configuration not stated),4µM*,-8,nt,14µM*,0,10µM*
COc1ccc(/C=C/C(=O)c2oc3ccc(F)cc3c2C)cc1,-4%,9,i,6%,0,-8%
Cc1ccc(C(=O)NCCc2nnc3n2CCN(Cc2ccc4ccccc4c2)CC3)c(C)c1,nt,nt,i,nt,nt,nt
COc1cc(Cl)cc(/C=N\NC(=O)c2ccc3c(c2)OCO3)c1O,11µM*,-88*,nt,nt,?,-27%
Cc1ccccc1C(=O)NNC(=S)NC(=O)c1ccccc1,2%,-4,i,?,-3,-3%
COc1ccccc1NS(=O)(=O)c1cc(NC(=O)c2cnccn2)ccc1N1CCOCC1,-5%,?,i,-14%,-73*,-13%
COc1ccccc1N1C(=O)C=C(Sc2nc(C)cc(C)n2)C1=O,11µM*,1,i,-28%,-3,11µM*
CC1=NN(c2nc3ccccc3[nH]2)C(=O)C1Cc1ccccc1 (configuration not stated),?,-91*,?,10µM*,-81*,15%
CC1(C)CC2CC(C)(CN2S(=O)(=O)c2ccc(C(=O)Nc3ccc(S(=O)(=O)N4CCOCC4)cc3)cc2)C1 (configuration not stated),-10%,-2,i,?,2,-1%
COC(=O)c1cccc(C(=O)N2CCc3c(C(=O)OC)c(OCc4ccccn4)cc(=O)n3CC2)c1,nt,nt,i,nt,nt,nt
O=C(CN1C(=O)/C(=C\c2ccco2)SC1=S)Nc1ccc(O)cc1C(=O)O,6%,?,?,nt,nt,11%
CNC(=O)c1ccc(N2C(=S)N(c3ccc(C#N)c(C(F)(F)F)c3)C(=O)C2(C)C)cc1F,nt,nt,nt,-7%,nt,nt
C=CC[n+]1c(-c2ccc(Cl)cc2Cl)csc1Nc1ccc(NC(C)=O)cc1,?,?,?,?,?,22µM*
O=S1(=O)N[C@H](Cc2ccccc2)COc2cc(N3CCN(Cc4ccccc4F)CC3)ccc21,nt,1,i,-1%,6,nt
CC1=C(C(=O)N(C(C)C)C(C)C)CC(CC(=O)NCCCCc2ccccc2)C(=O)N1Cc1ccccc1 (configuration not stated),?,0,?,0%,-2,-34%
N#C/C(=C\c1ccc(O)c([N+](=O)[O-])c1)c1nc2ccccc2s1,13µM*,-28,?,-31%,?,-32%
